Screens from PubChem BioAssay.
Cav32 inh: blocks human Cav3.2 T-type calcium channel; Cav3.2-expressing cells, Fluo-4 calcium fluorescence FDSS; stronger effect = lower value; O95180; hit rate 4% among 100,000; B-score at 10 µM;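 active = single-dose well whose peak fluorescence ratio is a statistical outlier from its plate by either plate-standardised score or position-corrected B-score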
DAT uptake mod: human DAT dopamine uptake with cocaine, either direction; LLC-PK1 hDAT cells, [14C]-dopamine uptake with cocaine IC80; actives deviate in either direction; B-score at 10 µM; hit rate 1.3% among 110,000;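 active = Z score or B-score, a plate-position-corrected score, falls beyond the plate's 99.7% confidence bounds, in either direction; inactive = both scores lie inside the 99.7% bounds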;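 note: scored against the spread of the other compound wells on the same plate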
PostGolgi yeast: growth inhibition of a yeast mutant, post-Golgi transport screen | AID 739 | hit rate 0.9% among 98,000 | post-Golgi transport phenotypic cell assay | inhibition, % at 10 µM;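 note: yeast cells grown in 1536-well plates; yeast grown about 18 h at 30C before absorbance read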
PLAP activator: activates human placental alkaline phosphatase; P05187; purified PLAP enzyme, luminescent substrate read-out; stronger effect = higher value; activation fold at 20 µM; hit rate 1.2% among 96,000; AID 696; in the data active = activation fold above about 2
Target sequence (P05187 whole entry, looked up): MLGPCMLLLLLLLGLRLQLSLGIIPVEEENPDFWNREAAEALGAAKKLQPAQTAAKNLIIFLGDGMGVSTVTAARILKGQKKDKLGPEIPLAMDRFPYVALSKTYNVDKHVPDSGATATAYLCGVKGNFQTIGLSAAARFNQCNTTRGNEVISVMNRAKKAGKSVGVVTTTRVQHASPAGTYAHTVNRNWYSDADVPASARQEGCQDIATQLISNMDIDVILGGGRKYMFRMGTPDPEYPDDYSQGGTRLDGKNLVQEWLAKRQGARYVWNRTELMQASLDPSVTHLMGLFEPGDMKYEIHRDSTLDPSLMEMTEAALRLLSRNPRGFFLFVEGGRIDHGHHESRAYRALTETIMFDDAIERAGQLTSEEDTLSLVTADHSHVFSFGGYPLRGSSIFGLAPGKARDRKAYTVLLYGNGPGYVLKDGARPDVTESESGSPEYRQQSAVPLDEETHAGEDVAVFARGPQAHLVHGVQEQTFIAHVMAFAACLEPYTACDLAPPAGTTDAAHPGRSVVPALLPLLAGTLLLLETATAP
PostGolgi ctrl: growth of the yeast control strain, post-Golgi counter-screen; inhibition, % at 10 µM; hit rate 5% among 98,000; AID 738; efflux-deficient yeast background strain, growth absorbance A615, 16 h
Numbers without * were called inactive; . = no result given. This is a sample that favours compounds with a hit; in the whole collection about 9.6% have one here. Cut-off read from the data, not from the text of the source, unless noted: active = inhibition above about 30%; inactive = the rest.

SMILES	Cav32 inh	DAT uptake mod	PostGolgi yeast	PLAP activator	PostGolgi ctrl
O=C(NNC(=S)NC(=O)c1ccccc1[N+](=O)[O-])c1ccccc1	-3.7	-0.2	.	.	.
O=C(NC(NC(=S)Nc1ccccc1C(=O)O)C(Cl)(Cl)Cl)c1cccc([N+](=O)[O-])c1 (stereo not given)	-1.1	-7.4*	4	1.3	2
CSCc1nnc(NC(=O)c2ccc(S(=O)(=O)N(CC(C)C)CC(C)C)cc2)o1	-6*	0.12	-5	1.6	23
CC(=O)Nc1ccc(S(=O)(=O)NCCSCc2c(Cl)cccc2Cl)cc1	-5.1*	2	3	1	11
CCN(CC(=O)NCc1ccc(F)cc1)Cc1nc2cc(Cl)ccc2c(=O)[nH]1	-1.5	-0.038	-12	2.7*	12
COc1ccc(CNC(=O)C(c2cccs2)N(Cc2ccco2)C(=O)Cc2cccs2)cc1 (stereo not given)	-7.2*	-0.45	.	.	.
O=c1c2ccccc2nc(CSc2ncnc3nc[nH]c23)n1-c1cccc(C(F)(F)F)c1	2.2	0.27	-1	2.1*	6
N#CC1=C(N)NC(SCC(=O)Nc2ccccc2)=C(C#N)C12CCCCC2	-5*	-2.4	.	.	.
COC(=O)c1[nH]c2ccc(C)cc2c1NC(=O)CCN1CCN(C2CCCCC2)CC1	0.51	-0.017	-6	1.6	9
CC(=O)c1c(O)c(C)c(-c2ccccc2)n(-c2ccccc2)c1=O	-3.6*	-0.0085	1	0.9	25
O=C1c2ccccc2C(=O)N1CCc1nc2ccccc2c(=O)n1CCCn1ccnc1	0.96	-0.28	-5	1	-4
COC(=O)c1cccc(NC(=O)CSc2ncn[nH]2)c1	0.19	-1	-4	1	-13
CCOC(=O)N1CCN(c2ncnc3c2[nH]c2ccc(OC)cc23)CC1	1.6	3.5*	-5	0.9	37*
COC(=O)c1cc(NC(=O)C2COc3ccccc3O2)ccc1Cl (stereo not given)	-2.2	0.11	-3	0.7	30*
Nc1nnc(SCC(=O)NCCOc2ccccc2)s1	-0.61	-0.5	.	.	.
CCC(C)Nc1nc(OC(C(F)(F)F)C(F)(F)F)nc(OC(C(F)(F)F)C(F)(F)F)n1 (stereo not given)	-2.4	3.2*	.	.	.
Oc1ccc(Br)cc1-c1cc(-c2ccccc2)n[nH]1	-0.033	-0.06	.	.	.
CCCc1cc(=O)[nH]c(SCC(=O)N2CCN(S(=O)(=O)c3ccc(C)cc3)C2)n1	0.62	0.23	3	1.2	2
CC1(C)CC(=O)c2cc(OCC(=O)N3CCOCC3)ccc2O1	1.2	1	-2	1	21
COc1ccc2nc(NC(=O)C3CCN(S(=O)(=O)c4cccc5nsnc45)CC3)sc2c1	-0.39	-0.15	-6	1.2	22
COc1ccc(-n2c(Cc3cccn3C)nnc2SCC(=O)Nc2ccccc2)cc1	-13*	0.23	4	1.4	5
CC(=O)N(/N=C1\Sc2ccccc2C1=O)c1ccc(C)cc1C	-1.4	0.02	-7	1	48*
Cc1ccc(CNC(=O)CCc2nc(-c3cccs3)no2)cc1	-5.1*	0.26	-7	1.2	43*
Brc1ccc(C2=CC(c3cccs3)n3ncnc3N2)cc1 (stereo not given)	-5.5*	0.45	2	1	15
Cc1nn(-c2ccccc2)c(Cl)c1C(=O)Nc1c(C)n(C)n(-c2ccccc2)c1=O	-0.42	-0.35	17	1.4	3
SMILES	Cav32 inh	DAT uptake mod	PostGolgi yeast	PLAP activator	PostGolgi ctrl
CCc1c(C)nc2cc(-c3cc(OC)cc(OC)c3)nn2c1N1CCCC1	-0.036	1.7	1	1.4	43*
CCCN(CCC)c1nc(NC2CCN(C(=O)OCC)CC2)nc(OC)n1	-11*	2.3	4	1.3	18
Cc1ccccc1-c1nnc(SCc2ccc(F)cc2)o1	-3.5	0.32	-2	0.9	35*
Cc1nnc(SCC(=O)N2c3ccccc3Sc3ccccc32)n1N	0.48	-0.016	-4	0.9	5
Cc1c(C(=O)OCC(=O)N2CC(C)OC(C)C2)oc2ccc(Br)cc12 (stereo not given)	.	0.87	3	1.6	12
CCC(CC)C(=O)Nc1ccc(Sc2ccc([N+](=O)[O-])cc2)cc1	-5.1*	0.02	8	0.9	0
Cn1c(Cn2c(=O)sc3ccccc32)nnc1SCc1ccccc1	-0.62	-0.24	7	.	10
COc1ccccc1CNc1ncnc2nc[nH]c12	.	-0.25	2	2.1*	8
CN(C)c1nc(NCc2ccccc2)nc(SCC(=O)Nc2ccc(Cl)c(Cl)c2)n1	-4.1*	-0.21	0	1.3	14
O=C(NCC(=O)N(c1ccc(F)cc1)C(C(=O)NCC1CCCO1)c1ccccc1)c1ccco1 (stereo not given)	0.57	0.55	4	1.6	1
